Measured values published in publication PMC10163288.
The list is a sample of the results. How many sequences the whole screen found active is unknown.

B1: il10ra_site1_sap_40_mot_HHH_b1_00102_af2_000000216_0001_43_57_H_._HHH_b1_07360_0001_0000500039_0000002_0_0001_af2pred_0001 (protein)
chain: SSSSSDEEELEEEAKRLMEELEKHGDPELFTRLAELAKLLAELGNPLFEEVAELLARLQSSSSSS
B2: il10ra_site1_sap_25_mot_HHH_b2_05540_000000178_0001_1_18_H_._ems_p1-15H-GBL-16H-GABBL-16H_0381_0001_0001_0001_0001_0000500025_0000002_0_0001 (protein)
chain: SSSSSDMEELYRRIAELLRRLREVSPEEREELLREAKELAEELNNEYLKRAIEHMARAVNSSSSS
B3: il10ra_site1_sap_27_mot_HHH_b2_02537_000000065_0001_1_20_H_._HHH_b2_03111_af2_0001_0000200010_0000001_0_0001 (protein)
chain: SSSSSAAEELKEIIEELLRLQREGDEEEFEKLIEEAERELKEKGDQLSLRIIEYILRLFHSSSSS
B4: il10ra_site1_normal_mot_HHH_b1_02062_000000185_0001_1_20_H_._HHH_b1_02799_af2_0001_0000300032_0000001_0 (protein)
chain: SSSSDELLQEVYELSREAAELDSDGDKEEAEKILEEAEEIAKELGNELFLFQVEYMLRLLKSSSS
B5: il10ra_site1_normal_mot_8756ee2cf497b5429c717dfc0c0bcfd6_0001_000000186_0001_1_13_H_._HHH_b2_02097_0001_0000100006_0000001_0 (protein)
chain: SSSSDLEEAIELVRRVVELLHEGNVEEARELVEEAEKVVEEAGNDVLRWQLEYLKRLLERDSSSS
B6: il10ra_site1_normal_mot_HHH_b2_02053_af2_000000006_0001_3_19_H_._HHH_b1_07461_0001_0000100009_0000001_0_af2pred_0001 (protein)
chain: SSSSSASEEVRKLLREALELLDKGNPEEAEELVEEAVRIAEENNNPVLLFVAEFLLKDIRGSSSS
B7: il10ra_site1_normal_mot_HHH_b2_00837_af2_000000287_0001_40_54_H_._HHH_b2_01069_af2_0001_0000200019_0000002_0 (protein)
chain: SSSSDEEERIKKLIEEVEELLEEGDPEEALELLFEATHFALELGNAELLREIWELVRSLKSSSSS
B8: il10ra_site1_normal_mot_HHH_b2_02386_000000054_0001_1_20_H_._HHH_b2_05043_0001_0000400073_0000003_0 (protein)
chain: SSSSTDESYELLREAIEEVIRLYKEGNPEEAEKVVEEVARRLEELGNPLAARQLENLLRLLSSSS
B9: il10ra_site1_normal_mot_HHH_b1_04771_000000013_0001_40_56_H_._HHH_b2_04957_af2_0001_0000100002_0000001_1 (protein)
chain: SSSSSEEVEEAVELSTKAFRLALRGNDEEAEEVLKEALKIAEEGNDPRIREVVEDLLQALSSSSS
B10: il10ra_site1_normal_mot_HHH_b1_01879_000000050_0001_1_18_H_._HHH_b1_00727_af2_0001_0000600044_0000002_0_af2pred_0001 (protein)
chain: SSSSSEEVLRLLLEALKLIRRGDLEEAEEVLKEMERLAEELNDEQARRAVEVLKRLLEELGSSSS

Biological target: il10ra, Q13651
Sequence (Q13651 whole entry): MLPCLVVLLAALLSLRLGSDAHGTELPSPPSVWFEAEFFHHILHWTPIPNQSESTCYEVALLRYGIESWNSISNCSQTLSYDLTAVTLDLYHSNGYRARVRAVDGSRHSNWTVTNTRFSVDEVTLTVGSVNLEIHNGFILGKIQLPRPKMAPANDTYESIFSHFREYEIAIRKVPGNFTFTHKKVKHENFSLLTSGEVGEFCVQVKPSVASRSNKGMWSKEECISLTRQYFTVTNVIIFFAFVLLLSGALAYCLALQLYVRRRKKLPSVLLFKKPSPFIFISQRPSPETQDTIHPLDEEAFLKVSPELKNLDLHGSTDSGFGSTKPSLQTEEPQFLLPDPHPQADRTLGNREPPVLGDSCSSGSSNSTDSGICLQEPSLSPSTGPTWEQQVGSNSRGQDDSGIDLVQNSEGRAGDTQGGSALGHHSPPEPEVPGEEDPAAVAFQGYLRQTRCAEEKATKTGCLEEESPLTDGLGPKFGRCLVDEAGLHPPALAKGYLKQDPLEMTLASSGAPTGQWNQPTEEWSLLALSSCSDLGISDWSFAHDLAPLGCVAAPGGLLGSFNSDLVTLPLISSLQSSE
Experiment: yeast display titration

Apparent Kd, inactive:
B1 no binding seen
B2 no binding seen
B3 no binding seen
B4 no binding seen
B5 no binding seen
B6 no binding seen
B7 no binding seen
B8 no binding seen
B9 no binding seen
B10 no binding seen
